Data on 18 compounds can be found in PubChem BioAssay (NCATS).

The structures appear in SMILES notation. Records with an inconclusive call do not appear. Where a call stands in place of a potency, no number is given. Unmarked numbers belong to inactive results. Active and inactive are the calls of the source. Calls follow the shape of the dose curve; as a rule, active = well fitted cell-killing curve with a large enough effect; inconclusive = small, poorly fitted or top-dose-only effect; inactive = no such curve, though single readings can be large or run the other way.

The assay is described as follows: qHTS of pediatric cancer cell lines to identify multiple opportunities for drug repurposing: Primary screen for Saos-2 cells (AID 1347097). Also: nearly all actives have a fitted effect of over 40% in size. The following applies: Saos-2 viability, CellTiter-Glo ATP luminescence, 48 h; series mostly up to 46 µM. A digest of the protocol:
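CRCs from 8- or 11-point titrations (lowest final 0.59 nM NPC, 0.78 nM MIPE). Cell viability: CellTiter-Glo after 48 h incubation, 15 min room-temperature development, luminescence imaging.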
Take `CS(=O)(=O)c1ccc([C@@H](O)[C@@H](CF)NC(=O)C(Cl)Cl)cc1`: the Potency entry was “inactive”.

Consider `Nc1nc2c(ncn2CCC(CO)CO)c(=O)[nH]1`, for which the Potency entry is “inactive”. With `Cc1cccc(Nc2cc(Cl)nc(SCC(=O)O)n2)c1C`, the Potency result is “inactive”. The same measure, in the same setting: to `CC(C)(C)NCC(O)COc1ccc(NC(=O)NC2CCCCC2)cc1` (stereo not drawn) belongs “inactive”; to `O=C1NS(=O)(=O)c2ccccc21`, “inactive”. For `O=C(O)c1ccccn1`, the Potency result is “inactive”.

Consider `CC(C)(O)c1ccccc1CC[C@@H](SCC1(CC(=O)O)CC1)c1cccc(/C=C/c2ccc3ccc(Cl)cc3n2)c1`, for which the Potency entry is “inactive”. On the same count and under the same terms, to `COc1ccccc1O` belongs “inactive”. Turning to `N[C@@H](CSSC[C@H](N)C(=O)O)C(=O)O`, the activity change, negative = cytotoxic is -6.38% [at 0.597 µM]. With `C[C@@H]1CN(c2c(F)c(F)c3c(=O)c(C(=O)O)cn(C4CC4)c3c2F)C[C@H](C)N1`, the Potency result is “inactive”. Still for that read-out and setting: to `O=C1O[C@H](CO)[C@@H](O)[C@H](O)[C@H]1O` belongs “inactive”. Same read-out and setting: next, `CC(=O)Nc1ccc(/C=N/NC(N)=S)cc1`: “inactive”; `O=C(O)CC(O)C(=O)O` (stereo not drawn): “inactive”. Consider `C[C@@H]1CC[C@@]2(OC1)O[C@H]1C[C@H]3[C@@H]4CC[C@H]5C[C@@H](O)CC[C@]5(C)[C@H]4CC(=O)[C@]3(C)[C@H]1[C@@H]2C`, for which the activity change, negative = cytotoxic was -14.3% [at 4.84 µM]. Consider `N[C@H]1C(O)O[C@H](CO)[C@@H](O)[C@@H]1O` (stereo partly drawn), for which the Potency result is “inactive”. Same read-out and setting: next, `C[C@H](N)[C@H](O)c1cccc(O)c1`: “inactive”. On the same count and under the same terms, to `CCCCN1CCCC[C@H]1C(=O)Nc1c(C)cccc1C` belongs “inactive”; to `CN(N=O)C(=O)N[C@@H]1[C@@H](O)[C@H](O)[C@@H](CO)O[C@@H]1O`, “inactive”.
